Results as given in the OligoGym collection.

molecular target: NGDN; assay: pooled miR-30 sensor sort-seq; sequence = guide strand; settings: shRNA
Further: reference of the scale not given here.

In order of falling sensor-assay potency score (higher = more potent):
1. TTGCTCATCATATTGCTGGGAT  0.439
2. TAATGTACTGGAACCAAGCGTG  -0.00853
3. TACAGCCATCACTTGCTCCTGG  -0.0207
4. TTCGCCGTCCTTTCTCTCGCTT  -0.269
5. TTCTAGACGCTTCTTCTCCCGC  -0.831
6. TTTCTCTCGCTTACTGACGCTC  -0.845
7. ATATTTCTTAGACACTCCCTTC  -0.888
8. TGTCACTGCAGTCTTGATCAGC  -0.949
9. TTGCTCGTTTTCGCCGTCCTTT  -1.03
10. TTTTCTTCCGACCTTTCTGAGG  -1.13
11. TAGGATTCTGATCCTCATCAAG  -1.32
12. TTTCTGTAGGATAGGCACCAGC  -1.35

molecular target: NHP2; assay: as above; settings: shRNA

In order of falling sensor-assay potency score (higher = more potent):
1. TTTCTGAACCTCTTTCACCCCG  0.283
2. TCTGCTTCTGCTTCACCGCTTT  0.228
3. TTCTGAACCTCTTTCACCCCGC  -0.0214
4. TTGACCATTATCACACAGGTGG  -0.273
5. TAGAGCTTCCGCGTGAGGCGGC  -0.484
6. TTCTGCTTCACCGCTTTCTTGA  -0.609
7. TTTCTTGATGCATTTGTAGAGC  -0.635
8. TAGACATAGGGCAAATTTCGGT  -0.754
9. TGCATTTGTAGAGCTTCCGCGT  -0.805
10. TTGACCAGCAGCTCCTGGTAGG  -0.886
11. TTCACCGCTTTCTTGATGCATT  -0.959
12. TTTGTAGAGCTTCCGCGTGAGG  -1.63

molecular target: NKIRAS2; assay: as above; settings: shRNA

In order of rising sensor-assay potency score (higher = more potent):
1. TATTGTGTCCAACCAATGCATC  -1.63
2. TTGCGTCATCTTGCTGGCCAAG  -1.52
3. TGCGTCTCGATCATCTCCGAAC  -1.51
4. TCTCGATCATCTCCGAACCCAC  -1.49
5. TTTGTCAATCTCCTTCTTGAGC  -1.29
6. TTGTTCTTCCGGCTGAGGGGGA  -0.774
7. AAAGACTCTCTGCTATCTGTGC  -0.545
8. TTGCCAAGGACCACGATGGTGA  -0.541
9. TTATTGTGTCCAACCAATGCAT  -0.509
10. TTGAGCAGCTCCACACGCTGAA  -0.404
11. TATAATAGGAACTCAGACCCAA  -0.0468
12. TGTAAGTCACACTTGTTGCCAA  0.157

molecular target: NKPD1; assay: as above; settings: shRNA

In order of rising sensor-assay potency score (higher = more potent):
1. AGGAACTGCAGCTTGGTGCGGC  -1.31
2. TCTCGCGGTACAACAGGTCGTC  -0.615
3. TTGAGCGCGCTGACGGCTCGGA  -0.211
4. TAGATCTCCAGGAAGCACAGGA  0.323
